# Reference: PubChem BioAssay
# The source made the active and inactive calls.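 Rule for the calls, unless noted: active = primary screen active and over 50% activation in each of two duplicate runs; inactive = the rest.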
# Tested on: transient receptor potential cation channel C4 beta (TRPC4), mouse
# Test: TRPC4 cation channel opening, second retest – cell-based, second round, Fluo4, HEK293 TRPC4beta/mu-opioid, 1 µM, confirmation (AID 2461);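 for activation: 0% = wells without test compound as baseline of integrated fluorescence ratio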
# Details: Fluo4 calcium fluorescence, at 1 µM; hits give high values
Structure (SMILES),outcome,activation
CC1CCCCN1S(=O)(=O)c1ccc(C(=O)N(CCCN(C)C)c2nc3ccc(Br)cc3s2)cc1 (stereo not given),inactive,–
CC(C)(C)C(=O)NC(=S)NNC(=O)c1ccc(-c2ccccc2)cc1,–,60% (active)
CCCOc1ccc(C(=O)NNC(=S)NC(=O)c2ccccc2)cc1,inactive,–
OCCN1CCN(Cc2cc(Br)cc(Br)c2O)CC1,–,170% (active)
c1ccc(Nc2nc(Nc3ccccc3)nc(N3CCNCC3)n2)cc1,inactive,–
O=c1c2cc(Br)ccc2nc(-c2cccc(C(F)(F)F)c2)n1O,inactive,–
COc1cc(OC)cc(C(=O)NC(=S)NNC(=O)[C@H]2C[C@@H]2c2ccccc2)c1,inactive,–
c1ccc2c(c1)CCN(c1ncnc3c1[nH]c1ccccc13)C2,inactive,–
O=C(CCc1ccccc1)NNC(=S)NC(=O)c1ccc(Cl)cc1,inactive,–
Cc1cccc(C(=O)NNC(=S)NC(=O)c2cccs2)c1,inactive,–
CN(C)CCCN(C(=O)c1ccc(S(=O)(=O)N2CCCCCC2)cc1)c1nc2ccc(F)cc2s1,inactive,–
CC[C@@H](C(=O)[C@@H](C)[C@@H](O)[C@H](C)CCc1ccc(C)c(O)c1C(=O)O)[C@H]1O[C@](CC)([C@H]2CC[C@](O)(CC)[C@H](C)O2)C[C@@H]1C,inactive,–
Cc1occc1C(=O)NNC(=S)NC(=O)COc1ccc(Cl)cc1Cl,inactive,–
COc1cc(OC)cc(C(=O)N[C@H](C(=O)OCC(=O)NC(C)c2ccccc2)C(C)C)c1 (stereo not given in full),inactive,–
O=C(NC(=S)NNC(=O)[C@H]1C[C@@H]1c1ccccc1)c1cccc(F)c1,inactive,–
CCOc1ccccc1OCC(=O)Nc1cc(S(=O)(=O)N2CCCCC2)ccc1N1CCN(CC)CC1,inactive,–
Cc1onc(-c2c(F)cccc2Cl)c1C(=O)N1CCN(c2ncc(Br)cn2)CC1,inactive,–
CCOC(=O)C1=NN(C(=O)c2ccc(C)cc2)C(O)(c2ccc(Cl)cc2)C1 (stereo not given),inactive,–
COc1ccc(/C=C/CN2CCCC(C(=O)c3ccc(OC)c(F)c3)C2)cc1 (stereo not given),inactive,–
NCCSc1c(-c2ccc(Cl)cc2)[nH]c2ccccc12,inactive,–

Structure (SMILES),outcome,activation
COc1ccc(C(CNC(=O)c2cccc(NS(=O)(=O)c3ccc(C)c(F)c3)c2)N(C)C)cc1 (stereo not given),inactive,–
CCCOc1ccc(C(=O)NNC(=S)NC(=O)c2cccs2)cc1,inactive,–
CCOC(=O)C1CCCN(C(c2ccccn2)c2c(C)[nH]c3ccccc23)C1 (stereo not given),inactive,–
Cc1ccc(NS(=O)(=O)c2ccc(C(=O)N3CC(C)CC(C)C3)cc2)cc1 (stereo not given),inactive,–
COC(=O)C1=NN(C(=O)c2cccc(Br)c2)C(O)(c2ccc(Cl)cc2)C1 (stereo not given),inactive,–
Cc1cc(C)c(CN2CCN(Cc3ccc(C)o3)C(CCO)C2)c(-n2cccn2)c1 (stereo not given),inactive,–
CCOc1ccc2ncc(C(=O)c3ccc(OC)cc3)c(N3CCN(CC)CC3)c2c1,inactive,–
CC(C)(C)c1cc(CCC(=O)NNC(=S)NC(=O)c2ccccc2)cc(C(C)(C)C)c1O,inactive,–
COc1ccccc1C(=O)NNC(=S)NC(=O)c1sc2ccccc2c1Cl,inactive,–
O=C1CC(O)(C(F)(F)F)Oc2c1ccc1ccccc21 (stereo not given),inactive,–
CCCc1ccc(OCC(=O)NNC(=S)NC(=O)c2ccco2)cc1,inactive,–
Cc1ccccc1OCC(=O)NNC(=S)NC(=O)c1ccco1,inactive,–
CCCOc1ccc(C(=O)NC(=S)NNC(=O)c2c(-c3ccccc3)noc2C)cc1,inactive,–
Cc1cc(OCCCn2ccnc2)cc(C)c1Cl,inactive,–
CCN1CCN(c2c(S(=O)(=O)c3ccc(C)c(C)c3)cnc3ccc(F)cc23)CC1,inactive,–
Cc1cccc(C(=O)NC(=S)NNC(=O)c2cccs2)c1,inactive,–
Cc1ccc(C)c(-n2cc(CNCCc3cnccn3)c(-c3ccccc3)n2)c1,–,54% (active)
Cc1ccc2c(C)c(C(=O)N(Cc3cccs3)C3CCS(=O)(=O)C3)oc2c1 (stereo not given),inactive,–
CC(C)(C)c1ccc(C(=O)NC(=S)NNC(=O)c2cccs2)cc1,inactive,–
CCCCN(CC)CCCNC(=O)Cn1nc(Cc2ccncc2)c2ccccc2c1=O,–,120% (active)

# Tested on: TRPC4 (transient receptor potential cation channel C4 beta), mouse
# Test: potentiation of DAMGO EC20 TRPC4 response – cell-based, second round, Fluo-4, HEK293 TRPC4beta/mu-opioid, 1 µM, confirmation (AID 2554;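 active = primary screen hit whose fluorescence ratio, in both repeats, exceeds the weak agonist control mean by 3 SD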)
# Details: DAMGO EC20, Fluo-4 calcium flux, at 1 µM; hits give high values
row,Structure (SMILES),outcome
1,CC1CCCCN1S(=O)(=O)c1ccc(C(=O)N(CCCN(C)C)c2nc3ccc(Br)cc3s2)cc1 (stereo not given),inactive
2,CC(C)(C)C(=O)NC(=S)NNC(=O)c1ccc(-c2ccccc2)cc1,inactive
3,CCCOc1ccc(C(=O)NNC(=S)NC(=O)c2ccccc2)cc1,inactive
4,OCCN1CCN(Cc2cc(Br)cc(Br)c2O)CC1,inactive
5,c1ccc(Nc2nc(Nc3ccccc3)nc(N3CCNCC3)n2)cc1,inactive
6,O=c1c2cc(Br)ccc2nc(-c2cccc(C(F)(F)F)c2)n1O,inactive
7,COc1cc(OC)cc(C(=O)NC(=S)NNC(=O)[C@H]2C[C@@H]2c2ccccc2)c1,inactive
8,c1ccc2c(c1)CCN(c1ncnc3c1[nH]c1ccccc13)C2,inactive
9,O=C(CCc1ccccc1)NNC(=S)NC(=O)c1ccc(Cl)cc1,inactive
10,Cc1cccc(C(=O)NNC(=S)NC(=O)c2cccs2)c1,inactive
11,CN(C)CCCN(C(=O)c1ccc(S(=O)(=O)N2CCCCCC2)cc1)c1nc2ccc(F)cc2s1,inactive
12,CC[C@@H](C(=O)[C@@H](C)[C@@H](O)[C@H](C)CCc1ccc(C)c(O)c1C(=O)O)[C@H]1O[C@](CC)([C@H]2CC[C@](O)(CC)[C@H](C)O2)C[C@@H]1C,inactive
13,Cc1occc1C(=O)NNC(=S)NC(=O)COc1ccc(Cl)cc1Cl,inactive
14,COc1cc(OC)cc(C(=O)N[C@H](C(=O)OCC(=O)NC(C)c2ccccc2)C(C)C)c1 (stereo not given in full),inactive
15,O=C(NC(=S)NNC(=O)[C@H]1C[C@@H]1c1ccccc1)c1cccc(F)c1,inactive
16,CCOc1ccccc1OCC(=O)Nc1cc(S(=O)(=O)N2CCCCC2)ccc1N1CCN(CC)CC1,inactive
17,Cc1onc(-c2c(F)cccc2Cl)c1C(=O)N1CCN(c2ncc(Br)cn2)CC1,inactive
18,CCOC(=O)C1=NN(C(=O)c2ccc(C)cc2)C(O)(c2ccc(Cl)cc2)C1 (stereo not given),inactive
19,COc1ccc(/C=C/CN2CCCC(C(=O)c3ccc(OC)c(F)c3)C2)cc1 (stereo not given),inactive
20,NCCSc1c(-c2ccc(Cl)cc2)[nH]c2ccccc12,inactive

row,Structure (SMILES),outcome
1,COc1ccc(C(CNC(=O)c2cccc(NS(=O)(=O)c3ccc(C)c(F)c3)c2)N(C)C)cc1 (stereo not given),inactive
2,CCCOc1ccc(C(=O)NNC(=S)NC(=O)c2cccs2)cc1,inactive
3,CCOC(=O)C1CCCN(C(c2ccccn2)c2c(C)[nH]c3ccccc23)C1 (stereo not given),inactive
4,Cc1ccc(NS(=O)(=O)c2ccc(C(=O)N3CC(C)CC(C)C3)cc2)cc1 (stereo not given),inactive
5,COC(=O)C1=NN(C(=O)c2cccc(Br)c2)C(O)(c2ccc(Cl)cc2)C1 (stereo not given),inactive
6,Cc1cc(C)c(CN2CCN(Cc3ccc(C)o3)C(CCO)C2)c(-n2cccn2)c1 (stereo not given),inactive
7,CCOc1ccc2ncc(C(=O)c3ccc(OC)cc3)c(N3CCN(CC)CC3)c2c1,inactive
8,CC(C)(C)c1cc(CCC(=O)NNC(=S)NC(=O)c2ccccc2)cc(C(C)(C)C)c1O,inactive
9,COc1ccccc1C(=O)NNC(=S)NC(=O)c1sc2ccccc2c1Cl,inactive
10,O=C1CC(O)(C(F)(F)F)Oc2c1ccc1ccccc21 (stereo not given),inactive
11,CCCc1ccc(OCC(=O)NNC(=S)NC(=O)c2ccco2)cc1,inactive
12,Cc1ccccc1OCC(=O)NNC(=S)NC(=O)c1ccco1,inactive
13,CCCOc1ccc(C(=O)NC(=S)NNC(=O)c2c(-c3ccccc3)noc2C)cc1,inactive
14,Cc1cc(OCCCn2ccnc2)cc(C)c1Cl,inactive
15,CCN1CCN(c2c(S(=O)(=O)c3ccc(C)c(C)c3)cnc3ccc(F)cc23)CC1,inactive
16,Cc1cccc(C(=O)NC(=S)NNC(=O)c2cccs2)c1,inactive
17,Cc1ccc(C)c(-n2cc(CNCCc3cnccn3)c(-c3ccccc3)n2)c1,inactive
18,Cc1ccc2c(C)c(C(=O)N(Cc3cccs3)C3CCS(=O)(=O)C3)oc2c1 (stereo not given),inactive
19,CC(C)(C)c1ccc(C(=O)NC(=S)NNC(=O)c2cccs2)cc1,inactive
20,CCCCN(CC)CCCNC(=O)Cn1nc(Cc2ccncc2)c2ccccc2c1=O,inactive
